Bioassay records from PubChem BioAssay.
An excerpt weighted towards active compounds, which were near 10% of everything screened.
CtBP-E1A inh: qHTS Assay for Inhibitors of the CtBP/E1A Interaction; CtBP / adenovirus E1A interaction (AlphaScreen); AlphaScreen GST-E1A/His-CtBP binding, 1536-well; active compounds read low; activity change, % (no concentration beside the values); 0.49% of 340,000 active; AID 651724, 2012; in the data active means activity change below about -65%; inconclusive means mostly about -30% to -63%; further: on the % scale 0 is the no-effect control and ±100 the full control effect
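In 5 uL wells, 23 nL compound meets equimolar GST-E1A and His-CtBP (5X stock 125 nM each) for 2 h, 37 °C. Beads (5X, 50 ug/mL) then 1 h, 37 °C, dark.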
G9a inh: qHTS Assay for Inhibitors of Histone Lysine Methyltransferase G9a; Histone-lysine N-methyltransferase EHMT2 (Homo sapiens), Q96KQ7; G9a H3K9 monomethylation, AlphaScreen, 2 h; Potency, µM (highest dose often 102 µM), for inactives: at the top dose activity, negative = inhibition, usual class: inhibitors; 8.8% of 350,000 active; AID 504332, 2011; further: potency means the concentration at half of the fitted maximal effect; on the % scale 0 is the no-effect control and ±100 the full control effect; nearly all actives have a fitted effect of over 75% in size
Target sequence (Q96KQ7 913-1193 limits assumed): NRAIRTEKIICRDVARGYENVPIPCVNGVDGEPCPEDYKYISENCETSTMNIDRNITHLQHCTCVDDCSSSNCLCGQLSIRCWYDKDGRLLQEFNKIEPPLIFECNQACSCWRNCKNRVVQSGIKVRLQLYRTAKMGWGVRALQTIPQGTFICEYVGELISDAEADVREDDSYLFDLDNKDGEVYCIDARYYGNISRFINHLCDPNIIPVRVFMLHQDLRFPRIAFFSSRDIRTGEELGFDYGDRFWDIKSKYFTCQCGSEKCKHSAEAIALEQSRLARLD
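Readings reflect AlphaScreen signal from monomethyl-H3K9 antibody detection. HMT at 20 nM; substrate b-H3K9 500 nM; cofactor SAM 20 uM; 2 h RT reaction; compounds tested as titrations in qHTS with 15 min preincubation.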
JMJD2A Tudor: qHTS Assay for Inhibitors of JMJD2A-Tudor Domain | AlphaScreen JMJD2A-Tudor / H3K4me3 peptide binding | Potency, µM (doses to about 114 µM), inactives show top-dose activity change, negative = inhibition, actives largely listed as inhibitors | 4.4% of 390,000 active; further: potency means the concentration at half of the fitted maximal effect; on the % scale 0 is the no-effect control and ±100 the full control effect; nearly all actives have a fitted effect of over 50% in size
BAZ2B inh: qHTS Assay for Inhibitors of BAZ2B | AlphaScreen BAZ2B-H3K14Ac peptide displacement | Potency, µM (highest dose often 114 µM), inactives show at the highest dose activity change, negative = inhibition, usual class: inhibitors | 4.4% of 360,000 active | Bromodomain adjacent to zinc finger domain protein 2B (Homo sapiens), Q9UIF8; further: potency means the concentration at half of the fitted maximal effect; on the % scale 0 is the no-effect control and ±100 the full control effect; nearly all actives have a fitted effect of over 60% in size
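AlphaScreen displacement of biotin-H3(5-23)K14Ac peptide (50 nM final) from BAZ2B (50 nM final) in PBS pH 7.4, 0.01% Tween-20; complex preformed 30 min RT, then compounds (top 110 uM) 30 min RT, beads 20 min dark.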
HP1b chromo inh: HTS for Inhibitors of HP1-beta Chromodomain Interactions with Methylated Histone Tails; Chromobox protein homolog 1 (Homo sapiens), P83916; 0.56% of 390,000 active; AlphaScreen HP1-beta / biotin-H3K9me3 peptide binding; Potency, µM (highest dose often 114 µM), for the others: at the top dose activity change, negative = inhibition, hits mostly inhibitors; further: potency means the concentration at half of the fitted maximal effect; nearly all actives have a fitted effect of over 70% in size
Target sequence (P83916 whole entry, looked up): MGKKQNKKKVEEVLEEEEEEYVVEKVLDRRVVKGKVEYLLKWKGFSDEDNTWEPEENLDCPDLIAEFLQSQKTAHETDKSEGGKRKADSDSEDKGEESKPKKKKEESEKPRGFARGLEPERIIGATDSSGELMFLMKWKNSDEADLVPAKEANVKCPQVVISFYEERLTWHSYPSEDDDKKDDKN
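HP1-beta protein (50 nM final) preincubated 30 min at room temperature with biotinylated H3(1-18)K9me3 peptide (50 nM) in PBS pH 7.4, 0.01% Tween-20, then compound added for 30 min. AlphaScreen streptavidin donor/nickel chelate acceptor beads (10 ug/mL final), 30 min dark, luminescence read.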
Six1-Eya2 blk: qHTS Assay for Inhibitors of the Six1/Eya2 Interaction | AlphaScreen GST-Six1/His-Eya2 binding, biochemical; active compounds read low | activity change, % (no concentration beside the values) | 0.56% of 360,000 active; in the data active means activity change below about -65%; inconclusive means mostly about -30% to -63%; further: on the % scale 0 is the no-effect control and ±100 the full control effect
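Compounds are tested against tagged Six1 and Eya2 proteins bridged by glutathione donor and nickel acceptor beads; after a one-hour incubation at 37 °C without light, AlphaScreen emission is recorded.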
An asterisk follows results filed as active; ? = inconclusive; / = not tested or not shown; [ ] = remark or other dose. Unless noted, the call rests on the fitted dose curve; in most records, active means well fitted inhibition curve with a large enough effect; inconclusive means small, poorly fitted or top-dose-only effect; inactive means no such curve, though single readings can be large or run the other way.

SMILES	CtBP-E1A inh	G9a inh	JMJD2A Tudor	BAZ2B inh	HP1b chromo inh	Six1-Eya2 blk
COc1ccc(C(=O)C(c2ccccc2)N2CCOCC2)cc1 (configuration not stated)	2	50µM*	-30%	?	41%	3
C/C(=C\c1ccccc1)C(=O)NCCc1ccccc1	4	46%	10%	1%	27%[57 µM]	-5
O=C(O)C1CCN(C(=O)COc2ccc3c4c(c(=O)oc3c2)CCC4)CC1	0	50µM*	4%	?	36%	-2
N#C/C(=C\c1ccc(C(=O)O)cc1)c1nc2sc3c(c2c(=O)[nH]1)CCCC3	-16	40µM*	?	45µM*	-33%	-1
CCC(C)n1c(=N)c(C(=O)NC2CCCCC2)cc2c(=O)n3ccccc3nc21 (configuration not stated)	/	-1%[59 µM]	-12%	3%	32%	/
CC1(C)CC(=O)C(Sc2ccccc2C(=O)O)=C(O)C1	-16	?	25µM*	-8%	9%	2
O=C1OCCN1S(=O)(=O)Nc1ccccc1	/	45µM*	79µM*	-36%	24%	3
Cc1ccc(/C=N/NC(=O)c2cccs2)cc1[N+](=O)[O-]	-3	20%	-19%	-22%[57.1 µM]	9%	-8
O=C(c1cnccn1)N1CCC2(CCN(Cc3ccncc3)CC2)CC1	/	4%[12.7 µM]	/	/	/	/
COc1ccc(NS(=O)(=O)c2cc(NC(=O)c3cccnc3Cl)ccc2N2CCCC2)cc1	-2	45µM*	?	-30%	17%	-12
Cc1ccc(S(=O)(=O)N/N=C/c2ccc(C#N)cc2)cc1	3	2.2µM*	-17%	-25%	18%	6
COc1cc(C(CCN2CCCC2)c2c(OC)cc(OC)c3ccc(=O)oc23)cc(OC)c1OC (configuration not stated)	-1	28%[12.7 µM]	-14%	-3%	29%	-2
N#Cc1c(SCC(=O)Nc2cccc(C(F)(F)F)c2)sc2c(O)cc(=O)[nH]c12	5	45µM*	-29%	?	-7%	-13
CCOC(=O)c1c(C)[nH]c(C)c1S(=O)(=O)N1CCCC(C(=O)NCc2cccc(OC)c2)C1 (configuration not stated)	/	-30%[59 µM]	-9%	-8%	18%	/
CC(=O)c1ccc(Nc2nc3ccccc3nc2NS(=O)(=O)c2cccs2)cc1	/	3%	13%	9%	30%[57 µM]	1
C[C@@H]1CN([C@@H](C)CO)C(=O)c2cc(C#CC3CCCCC3)cnc2O[C@@H]1CN(C)S(=O)(=O)c1ccc(F)cc1	7	/	/	/	/	5
C[C@H](CO)N1C[C@H](C)[C@@H](CN(C)C(=O)Nc2ccccc2)Oc2ccc(NC(=O)Nc3ccc4c(c3)OCO4)cc2C1=O	-65*	/	-43%	/	5%	?
CC1CCCC(C)N1CC(O)COCC1COc2ccccc2O1 (configuration not stated)	-2	14%	-6%	-18%[57.1 µM]	40%	6
CC(C)N1CCc2c(sc(NC(=O)c3ccco3)c2C(N)=O)C1	-24	/	-12%	-4%	26%	-5
Cc1cc(C(=O)N/N=C/c2cccc([N+](=O)[O-])c2O)n[nH]1	/	23%[59 µM]	50µM*	32µM*	31%	-91*
O=C(COc1ccc(Cl)cc1)NCCCNC(=O)c1cnccn1	3	-9%	-8%	-8%	27%[57 µM]	-5
Clc1ccc(-n2ncc3c(NCc4cccnc4)ncnc32)cc1Cl	-23	9%[59 µM]	-14%	-11%	69%	-4
O=C1[C@@H]2C(c3cccnc3)=NO[C@@H]2C(=O)N1c1ccc2ccccc2c1	3	/	79µM*	-9%	?	6
CCc1nnc(NS(=O)(=O)c2ccccc2)s1	6	11%[0.501 µM]	-18%	-19%	35%	7
C[C@@H]1NC(=O)[C@H](CCCN=C(N)N)NC(=O)c2cc([N+](=O)[O-])cc(I)c2NCCC[C@@H](C(N)=O)NC1=O	-2	56µM*	-19%	-8%	1%	0
SMILES	CtBP-E1A inh	G9a inh	JMJD2A Tudor	BAZ2B inh	HP1b chromo inh	Six1-Eya2 blk
COc1ccc(OC)c(C2CC(=O)c3c([nH]c(C(=O)OC4CCC(C)CC4)c3C)C2)c1 (configuration not stated)	/	-36%[59 µM]	-21%	-31%	22%	/
O=C(Nc1ccc(F)cc1)c1ccc2ncsc2c1	/	35µM*	-2%	-2%	45%	5
O=C(Nc1ccc(NC(=O)c2cccs2)c(Cl)c1)c1cccs1	-11	-9%	-10%	1%	-22%	2
Cc1cc(OCCn2cncn2)ccc1[N+](=O)[O-]	-12	/	-4%	7%	34%	6
N#Cc1nc(Nc2cccc(-c3ccccc3)c2)nc(NC2CCCC2)n1	/	/	-13%	/	/	/
Cc1cc2[nH]c(=O)c(=O)[nH]c2cc1S(=O)(=O)N(C)C1CCCCC1	-2	/	3.5µM*	1%	36%	4
CC1CCC(C(C)C)C(OC(=O)Cn2c(-c3ccc(F)cc3)[n+](C)c3ccccc32)C1 (configuration not stated)	10	25µM*	-18%	10%	7%	-2
C#CCOCCOCCOCCNc1nc(N2CCN(C(=O)[C@H](CCC(=O)O)n3cc(C(N)CO)nn3)CC2)nc(N2CCN(C(=O)[C@H](CCC(=O)O)n3cc(C(N)CC(C)C)nn3)CC2)n1 (some centres not stated)	/	?	/	20µM*	/	/
O=C(NCC(c1ccc2c(c1)OCO2)N1CCOCC1)c1c(F)cccc1F (configuration not stated)	/	-7%[59 µM]	-11%	-2%	4%[57 µM]	/
NC(=S)NN=C(c1ccccc1)c1ccccc1	-4	40µM*	?	-32%	-1%	-22
CC12CCCC(=O)C1CCC(=Cc1ccco1)C2=O (configuration not stated)	-7	/	/	/	/	3
COc1cccc2c1[C@@H]1CN(CCCCn3c(=O)[nH]c4c(sc5ncc(-c6ccccc6)nc54)c3=O)C[C@@H]1CO2	-26	13µM*	?	?	-2%	-10
O=c1/c(=C/c2ccccn2)sc2n1CN(c1ccccc1)CN=2	-16	50µM*	4%[11.4 µM]	7%	-37%	?
Oc1cccc2c(NC(=S)Nc3ccc(OC(F)F)cc3)cccc12	-20	45µM*	?	45µM*	?	-11
CCCSC1=N/C(=C\C=C\c2ccco2)C(=O)S1	-12	14µM*	16µM*	11µM*	35µM*	?
Cc1ccc(CS(=O)(=O)c2ncc(Cl)c(C(=O)Nc3nc4ccc(C)cc4s3)n2)cc1	/	5%[59 µM]	-25%	-18%	28%	/
Cc1c(Cl)cccc1NS(=O)(=O)c1cc2c(cc1Cl)CCC(=O)N2	/	/	-9%	/	/	/
